Test results taken from PubChem BioAssay AID1030 (National Center for Advancing Translational Sciences (NCATS), 2008).
In all, about 220,000 compounds went through this assay and about 16,000 (7.3%) were called active. Roughly 25% stayed inconclusive and do not appear here. The sample holds actives, similar compounds and a random draw of the others, so the mix is not that of the screen. Values without a mark were called inactive. Calls come from the whole dose curve; as a rule, active = well fitted inhibition curve with a large enough effect (not every such curve was filed as active); inconclusive = small, poorly fitted or top-dose-only effect, or another doubt; inactive = no such curve, though single readings can be large or run the other way.

Each compound was assayed against Aldehyde dehydrogenase 1A1 (Homo sapiens) (UniProt P00352) (assay: qHTS Assay for Inhibitors of Aldehyde Dehydrogenase 1 (ALDH1A1)). Conditions: Purified ALDH1A1, NADH fluorescence, propionaldehyde substrate; series mostly up to 75.3 µM; activity, negative = inhibition: at the top concentration.
Chain of Aldehyde dehydrogenase 1A1 (Homo sapiens) (P00352 whole entry, looked up): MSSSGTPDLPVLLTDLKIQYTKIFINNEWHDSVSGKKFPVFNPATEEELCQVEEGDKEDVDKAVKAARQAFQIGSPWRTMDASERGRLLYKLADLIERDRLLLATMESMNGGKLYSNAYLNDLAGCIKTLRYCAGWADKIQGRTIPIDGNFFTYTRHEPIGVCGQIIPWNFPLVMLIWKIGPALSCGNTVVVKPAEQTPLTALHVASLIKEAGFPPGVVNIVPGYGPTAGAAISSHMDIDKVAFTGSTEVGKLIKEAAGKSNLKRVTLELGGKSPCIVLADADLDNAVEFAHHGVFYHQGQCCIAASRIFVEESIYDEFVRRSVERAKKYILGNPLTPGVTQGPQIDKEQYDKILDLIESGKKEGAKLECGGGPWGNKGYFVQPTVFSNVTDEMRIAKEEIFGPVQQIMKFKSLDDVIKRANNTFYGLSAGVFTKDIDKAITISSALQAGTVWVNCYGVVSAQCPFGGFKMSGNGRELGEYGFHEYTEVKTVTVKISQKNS
Potency is the fitted concentration of half-maximal effect.
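Throughout, for activity, negative = inhibition: plate controls were no enzyme wells and a reference inhibitor.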

SMILES | activity, negative = inhibition [%] | Potency
CCOC(=O)c1ccc(NC(=O)C2CC(=O)Nc3nc4ccccc4n32)cc1 (configuration not stated) | 12.3 | –
COc1ccc(NC(=O)C(=O)NCC(=O)Nc2cccc(C(F)(F)F)c2)cc1 | 0.589 | –
CC(C)(C)NC(=O)c1cc(NC(=O)c2ccco2)cc(NC(=O)c2ccco2)c1 | 13.8 | –
CCCCN1CCNC1=S | 5.33 | –
C=CCn1c(=N)n(CC(O)COc2ccc(OC)cc2)c2ccccc21 (configuration not stated) | -1.74 | –
COc1ccc(OCC(=O)Nc2ccc(N3CCC(C)CC3)cc2)cc1 | 9.23 | –
Cc1ccc(S(=O)(=O)NC(C(=O)N2CCOCCOCCOCCOCC2)c2ccccc2)cc1 (configuration not stated) | -1.15 | –
Cc1ccc(COc2ccc(/C=N/NC(=O)CN3CCCCC3)cc2)cc1 | 8.06 | –
Cc1ccc(Nc2cc(=O)n(C3CCCCC3)c(=O)[nH]2)cc1C | – | 1 µM (active)
Cn1nnnc1SCc1cc(=O)[nH]c2ccccc12 | -5.31 | –
CC1CN/C(=C\C(=O)c2ccc(Br)cc2)C(=O)N1 (configuration not stated) | 13.4 | –
CC(=O)NCCn1c(SCC(=O)Nc2ccc(C)cc2)nc2ccccc2c1=O | 1.03 | –
CC(C)OCCCNC(=S)N1CCC(C(=O)c2ccc3c(c2)OCCO3)CC1 | -11.4 | –
COc1ccccc1N1CCN(C(=O)c2ccc(Cl)c(S(=O)(=O)N3CCCC3)c2)CC1 | 0.0267 | –
S=C(Nc1cccc(Br)c1)N1CCn2cccc2C1c1cccnc1 (configuration not stated) | -6.93 | –
CN1CCN(c2ccc(S(=O)(=O)Nc3ccccc3)cc2[N+](=O)[O-])CC1 | -5.79 | –
CC1CN(C2CCCCC2)c2nc3c(c(=O)n(C)c(=O)n3C)n2C1 (configuration not stated) | -10.7 | –
CC(Sc1nc2c([nH]c3ccccc32)c(=O)n1C)c1ccccc1 (configuration not stated) | – | inactive
O=C(Nc1ccccc1Cc1ccccc1)c1ccc2c(c1)SC1=NS(=O)(=O)CCN12 | – | 7.94 µM (active)
Cc1ccccc1/[N+]([O-])=C/c1ccncc1 | – | 3.98 µM (active)
COCC(C)NC(=O)c1ccc(Cl)c(Cl)c1 (configuration not stated) | 3.63 | –
CCOc1cnc(C(=O)NNC(=O)c2ccccc2Br)o1 | 2.5 | –
CCn1c(=O)cc(SCC(=O)NCCC2=CCCCC2)c2ccccc21 | – | 14.1 µM (active)
CCC(C(=O)Nc1ccc2c(c1)OCCO2)c1ccccc1 (configuration not stated) | -4.94 | –
C=C1O[C@@](CO)(n2cnc3c(N)ncnc32)[C@H](O)[C@@H]1O | -5.99 | –
CSCC(NS(=O)(=O)c1ccc(C)cc1)C(=O)O (configuration not stated) | 0.012 | –

SMILES | activity, negative = inhibition [%] | Potency
FC(F)(F)c1ccnc(Oc2ccc(C3=NCCS3)cc2)c1 | -6.21 | –
COc1ccc(N2CCN(C(=O)CCSCc3ccccc3F)CC2)cc1 | -6.05 | –
O=C(CN1C(=O)NC2(CCCCCC2)C1=O)NCc1cccs1 | -0.321 | –
COc1ccc(C2C(C(=O)N3CCN(c4ccc(OC)cc4)CC3)c3ccccc3C(=O)N2C)cc1 (configuration not stated) | 8.86 | –
CCOC(=O)c1sc(=S)n(-c2cccc(OC)c2)c1N | – | 22.4 µM (active)
S=C(NCc1cccnc1)Nc1ccc(Cl)cc1Cl | -4.79 | –
O=C(Cc1ccc([N+](=O)[O-])cc1)N/N=C/c1ccco1 | -3.71 | –
COc1ccc(N2C(=O)C(CC(=O)Nc3ccc(F)cc3)N(CCc3cccs3)C2=O)cc1 (configuration not stated) | -2.98 | –
CCOC(=O)c1cc(C)nc(S(C)(=O)=O)c1C#N | 1.72 | –
CCOCC(=O)Nc1ncc(S(=O)(=O)c2ccc([N+](=O)[O-])cc2)s1 | – | 3.55 µM (active)
NC(=O)c1ccc(CN2CCC(Cc3ccccc3)CC2)cc1 | 6.52 | –
COC(=O)c1cc(C(=O)OC)cc(N2C(=O)CC(N3CCN(c4ccccc4)CC3)C2=O)c1 (configuration not stated) | – | 31.6 µM (active)
COc1cc2[nH]c(=S)n(Cc3ccc(F)cc3)c(=O)c2cc1OC | 6.91 | –
C/C(=C\c1ccco1)CN1CCC(N2CCC(C(=O)N3CCOCC3)CC2)CC1 | -2.56 | –
CC1(C)Cc2cccc(OCC(=O)Nc3nccs3)c2O1 | -3.74 | –
CCOC(=O)c1sc(=S)n2c1[nH]c(=O)c1ccc(C(=O)OC)cc12 | – | 8.91 µM (active)
COc1cc(CCC(=O)OCC(=O)Nc2cccc(S(N)(=O)=O)c2)cc(OC)c1OC | -5.58 | –
C(=N/Nc1cc(N2CCOCC2)nc(N2CCOCC2)n1)/c1ccccc1 | 7.34 | –
CCOC(=O)c1c(NC(=O)/C=C/c2ccco2)sc(C)c1C | -9.12 | –
COC(=O)c1sc(SC)c(S(=O)(=O)C(C)C)c1N/N=C(\C#N)S(=O)(=O)c1ccccn1 | -9.06 | –
Cc1ccnc(SCCn2c(Br)nc3c2c(=O)[nH]c(=O)n3C)n1 | 4.65 | –
CCCCNC(=O)N1CCN(S(C)(=O)=O)CC1 | -0.297 | –
CCOC(=O)C1(S(=O)(=O)c2ccccc2)CCN(Cc2ccccc2)CC1 | -3.31 | –
COc1cccc(NC(=O)C(Sc2nnnn2C)c2ccccc2)c1 (configuration not stated) | 5.1 | –
CCOC(=O)c1sc(NC(=O)CSc2nnc(-c3ccco3)o2)c(C(=O)OCC)c1C | -8.17 | –
O=C(NNC(=O)c1ccc(Cl)cc1Cl)c1cccs1 | 7.06 | –

SMILES | activity, negative = inhibition [%] | Potency
CCCOc1ccc(C(=O)NCCc2ccccc2)cc1 | -1.06 | –
Cc1cc(C)c(S(=O)(=O)NCC2CCC(C(=O)NCc3ccc4c(c3)OCO4)CC2)c(C)c1 (configuration not stated) | – | 28.2 µM (active)
O=C(c1cccs1)N(C(=O)c1cccs1)c1ccccn1 | -0.508 | –
Cn1c(CCCOc2ccc(Cl)cc2Cl)n[nH]c1=S | 9.75 | –
CCCCN(C(=O)/C=C/c1ccco1)c1c(N)n(CC(C)C)c(=O)[nH]c1=O | 3.6 | –
COc1cc(/C=N/NC(=O)c2ccccc2)ccc1OS(=O)(=O)c1ccccc1 | – | 14.1 µM (active)
COc1ccc(/C=N/NC(=O)Cn2cc(C(F)(F)F)ccc2=O)cc1 | 9.76 | –
CCOc1ccc(S(=O)(=O)Nc2ccc(S(=O)(=O)Nc3cc(OC)ccc3OC)cc2)cc1 | – | 10 µM (active)
CN(CC(=O)NCCc1ccccn1)S(=O)(=O)c1ccc(Cl)cc1 | -1.89 | –
N#Cc1ncc(C(F)(F)F)cc1Oc1cccnc1 | 10.8 | –
Cc1noc(C)c1COc1cccc(C(=O)Nc2cccnc2)c1 | 12.2 | –
O=C(NCCCNc1ccc([N+](=O)[O-])cc1Cl)c1ccccc1F | – | 15.8 µM (active)
COc1ccc(CCNC(=O)CC2SC(=Nc3cc(C)cc(C)c3)NC2=O)cc1OC (configuration not stated) | – | 12.6 µM (active)
O=C(c1ccc(Cl)cc1)c1ccc(OCC(O)CN2CCCCC2)cc1 (configuration not stated) | 7.65 | –
CCOC(=O)C1CCN(c2ccc(C(=O)O)cc2[N+](=O)[O-])CC1 | 2.01 | –
Cc1c(NC(=O)CCCOc2ccccc2)cccc1[N+](=O)[O-] | -17.8 | –
CCc1ccccc1NC(=S)N(CCN1CCCCCC1)Cc1ccco1 | -4.85 | –
CCSc1ncnc2c(C#N)c3n(c12)CCCCC3 | – | 12.6 µM (active)
Cc1ccc(NN=Nc2nc3c([nH]2)c(=O)n(C)c(=O)n3C)cc1 | – | 7.94 µM (active)
COc1ccc(OCC(=O)Nc2nnc(-c3ccco3)s2)cc1 | – | 22.4 µM (active)
CCCCC(=O)Nc1nc(C)c(-c2csc(Nc3ccc(Cl)cc3)n2)s1 | – | 11.2 µM (active)
O=C(CCc1ccccc1)NNc1ccc(F)cc1 | -1.27 | –
CCn1c(SCC(=O)c2ccc(Cl)s2)nnc1-c1cccs1 | -17.9 | –
Cn1c(CC2Sc3ccccc3NC2=O)nnc1SCC(=O)c1ccc(Cl)cc1 (configuration not stated) | – | 3.98 µM (active)
CN(C)S(=O)(=O)c1cccc(NC(=O)COC(=O)/C=C/c2cccs2)c1 | -6.21 | –
O=C(CC1CCCCC1)Nc1c2c(nn1-c1ccc(F)cc1)CS(=O)(=O)C2 | – | 7.94 µM (active)

SMILES | activity, negative = inhibition [%] | Potency
C=CCn1c2ccccc2c2nnc(SCc3[nH]c(=O)[nH]c3C(=O)CCCCC(=O)OCC)nc21 | – | 10 µM (active)
Cc1cccc(NC(=O)Nc2nnc(-c3ccccc3)o2)c1 | 6.3 | –
COCCNC(=O)NC(=O)COC(=O)C1(c2ccc(Cl)cc2)CC1 | 5.24 | –
CCOC(=O)Nc1ccccc1N1C(=O)c2ccccc2C1=O | 10.7 | –
O=C(CSc1ncn[nH]1)NCc1ccc2c(c1)OCO2 | 5.55 | –
CCC(=O)/C(=C(/O)c1ccccc1)c1nc2ccccc2[nH]1 | -6.36 | –
Cc1nnc(N/N=C/c2ccccn2)[nH]c1=O | 14.6 | –
CCC(C)(C)NC(=O)C1c2ccccc2Oc2ccccc21 | -1.36 | –
Nc1nc2c(ncn2[C@@H]2O[C@H](COP(=O)(O)OP(=O)(O)OP(=O)(O)O)[C@@H](O)C2O)c(=O)[nH]1 (some centres not stated) | 4.41 | –
O=C(C(=O)N1CCc2ccccc2C1)N1CCc2ccccc2C1 | 8.43 | –
COc1ccc(N2CCN(C(=O)CNC(=O)c3ccc(C(C)(C)C)cc3)CC2)cc1 | -14.7 | –
Cc1ccc2nc(-c3ccncc3)cc(C(=O)Nc3ccc4c(c3)OCCO4)c2c1 | -5.9 | –
O=C1CCCN1CCCNC(=S)Nc1ccc(F)c(Cl)c1 | -2.84 | –
CC(C)C(NC(=O)C1CCC(C(C)(C)C)CC1)C(=O)NCCCN1CCCCC1 (configuration not stated) | 1.26 | –
Cc1cccn2c(CN(C)C3CCCc4ccccc43)c(C(=O)N3CCOCC3)nc12 (configuration not stated) | -12.9 | –
Cc1cc(C)c2nc(-c3cccnc3)cc(C(=O)Nc3ccc(S(=O)(=O)Nc4onc(C)c4C)cc3)c2c1 | 23.6 | –
COC1(C2=NCCN2)COc2ccccc2O1 (configuration not stated) | 0.458 | –
Cc1sc2c(c1C)c(=O)n(-c1ccccc1)c(=O)n2CC(=O)NCC1CCCO1 (configuration not stated) | -1.33 | –
CCCN(CCC)CCCNC(=O)CNC(=O)c1nn(-c2ccc(OC)cc2)c(=O)c2ccccc12 | -5.06 | –
O=C(CCc1ccccc1)NCc1cccnc1 | 3.47 | –
COC(=O)c1cc2c(ccn2C)n1C | 8.88 | –
CCN(CC)S(=O)(=O)c1ccc(C)c(NC(=O)COc2ccc(Br)cc2Cl)c1 | 0.658 | –
CC(NC(=O)COC(=O)c1cc(=O)[nH]c2ccccc12)c1ccccc1 (configuration not stated) | -9.17 | –
CC(C)Cn1c(CN(Cc2ccccc2)Cc2ccccc2)nc2c1c(=O)n(C)c(=O)n2C | -11.5 | –
